# Where a chain is given by its changes, count along the chain named. Whole data set: some 16,000 sequences, median “ka relative to ugcaugu” near 0.0091, cut for the highest 2% near 0.032. This is one part of a sample in which the highest values are shown more often than they occur.
# T1: RBFOX1 RRM (Homo sapiens, UniProt Q9NWB1 109-208)
# T1 sequence: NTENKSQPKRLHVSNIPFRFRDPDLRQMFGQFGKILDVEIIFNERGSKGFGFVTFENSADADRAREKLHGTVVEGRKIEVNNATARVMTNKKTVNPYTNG
# B1: UUCUUAU (DNA:RNA)
# RNA: GGGAGACCGGAAUUCAGAUUGUCCUUCUUAUUUAAAUCCCGUCGUAGCCACCA
# DNA 1: CAATCTGAATTCCGGTCTCCC
# DNA 2: TGGTGGCTACGACGGGATT
# B2: UGAUCGU (DNA:RNA)
# RNA: B1 RNA with U26G, C27A, U29C, A30G
# DNA 1: CAATCTGAATTCCGGTCTCCC
# DNA 2: TGGTGGCTACGACGGGATT
# B3: CCACUCA (DNA:RNA)
# RNA: B1 RNA with U25C, U26C, C27A, U28C, A30C, U31A
# DNA 1: CAATCTGAATTCCGGTCTCCC
# DNA 2: TGGTGGCTACGACGGGATT
# B4: GCAAACU (DNA:RNA)
# RNA: B1 RNA with U25G, U26C, C27A, U28A, U29A, A30C
# DNA 1: CAATCTGAATTCCGGTCTCCC
# DNA 2: TGGTGGCTACGACGGGATT
# B5: GGAACAC (DNA:RNA)
# RNA: B1 RNA with U25G, U26G, C27A, U28A, U29C, U31C
# DNA 1: CAATCTGAATTCCGGTCTCCC
# DNA 2: TGGTGGCTACGACGGGATT
# B6: AGAAUGC (DNA:RNA)
# RNA: B1 RNA with U25A, U26G, C27A, U28A, A30G, U31C
# DNA 1: CAATCTGAATTCCGGTCTCCC
# DNA 2: TGGTGGCTACGACGGGATT
# B7: AGCAUGA (DNA:RNA)
# RNA: B1 RNA with U25A, U26G, U28A, A30G, U31A
# DNA 1: CAATCTGAATTCCGGTCTCCC
# DNA 2: TGGTGGCTACGACGGGATT
# B8: AAGCAUC (DNA:RNA)
# RNA: GGGAGACCGGAAUUCAGAUUGUCCAAGCAUCUUAAAUCCCGUCGUAGCCACCA
# DNA 1: CAATCTGAATTCCGGTCTCCC
# DNA 2: TGGTGGCTACGACGGGATT
# B9: ACCAGCA (DNA:RNA)
# RNA: B8 RNA with A26C, G27C, C28A, A29G, U30C, C31A
# DNA 1: CAATCTGAATTCCGGTCTCCC
# DNA 2: TGGTGGCTACGACGGGATT
# B10: UAGCAUA (DNA:RNA)
# RNA: B8 RNA with A25U, C31A
# DNA 1: CAATCTGAATTCCGGTCTCCC
# DNA 2: TGGTGGCTACGACGGGATT
# B11: UAGCAUC (DNA:RNA)
# RNA: B8 RNA with A25U
# DNA 1: CAATCTGAATTCCGGTCTCCC
# DNA 2: TGGTGGCTACGACGGGATT
# B12: AGCAUAA (DNA:RNA)
# RNA: B1 RNA with U25A, U26G, U28A, U31A
# DNA 1: CAATCTGAATTCCGGTCTCCC
# DNA 2: TGGTGGCTACGACGGGATT
# B13: AGCCUGC (DNA:RNA)
# RNA: B8 RNA with A26G, G27C, A29U, U30G
# DNA 1: CAATCTGAATTCCGGTCTCCC
# DNA 2: TGGTGGCTACGACGGGATT
# B14: UAGCAUG (DNA:RNA)
# RNA: B8 RNA with A25U, C31G
# DNA 1: CAATCTGAATTCCGGTCTCCC
# DNA 2: TGGTGGCTACGACGGGATT
# B15: AAGCAUG (DNA:RNA)
# RNA: B8 RNA with C31G
# DNA 1: CAATCTGAATTCCGGTCTCCC
# DNA 2: TGGTGGCTACGACGGGATT
# B16: AAGCAUA (DNA:RNA)
# RNA: B8 RNA with C31A
# DNA 1: CAATCTGAATTCCGGTCTCCC
# DNA 2: TGGTGGCTACGACGGGATT
# B17: AGCAUGC (DNA:RNA)
# RNA: B8 RNA with A26G, G27C, C28A, A29U, U30G
# DNA 1: CAATCTGAATTCCGGTCTCCC
# DNA 2: TGGTGGCTACGACGGGATT
# B18: GGUGGAA (DNA:RNA)
# RNA: B1 RNA with U25G, U26G, C27U, U28G, U29G, U31A
# DNA 1: CAATCTGAATTCCGGTCTCCC
# DNA 2: TGGTGGCTACGACGGGATT
# B19: UGGCGAC (DNA:RNA)
# RNA: B8 RNA with A25U, A26G, A29G, U30A
# DNA 1: CAATCTGAATTCCGGTCTCCC
# DNA 2: TGGTGGCTACGACGGGATT
# B20: CCGGGGC (DNA:RNA)
# RNA: B8 RNA with A25C, A26C, C28G, A29G, U30G
# DNA 1: CAATCTGAATTCCGGTCTCCC
# DNA 2: TGGTGGCTACGACGGGATT
# B21: ACUCUUG (DNA:RNA)
# RNA: B8 RNA with A26C, G27U, A29U, C31G
# DNA 1: CAATCTGAATTCCGGTCTCCC
# DNA 2: TGGTGGCTACGACGGGATT
# B22: GAGUGCG (DNA:RNA)
# RNA: B8 RNA with A25G, C28U, A29G, U30C, C31G
# DNA 1: CAATCTGAATTCCGGTCTCCC
# DNA 2: TGGTGGCTACGACGGGATT
# B23: UGCCUUA (DNA:RNA)
# RNA: B1 RNA with U26G, U28C, A30U, U31A
# DNA 1: CAATCTGAATTCCGGTCTCCC
# DNA 2: TGGTGGCTACGACGGGATT
# B24: UUUUCUC (DNA:RNA)
# RNA: B1 RNA with C27U, U29C, A30U, U31C
# DNA 1: CAATCTGAATTCCGGTCTCCC
# DNA 2: TGGTGGCTACGACGGGATT
# B25: UUGUCUC (DNA:RNA)
# RNA: B8 RNA with A25U, A26U, C28U, A29C
# DNA 1: CAATCTGAATTCCGGTCTCCC
# DNA 2: TGGTGGCTACGACGGGATT
# B26: UUCAGGC (DNA:RNA)
# RNA: B1 RNA with U28A, U29G, A30G, U31C
# DNA 1: CAATCTGAATTCCGGTCTCCC
# DNA 2: TGGTGGCTACGACGGGATT
# B27: AGCAUUG (DNA:RNA)
# RNA: B8 RNA with A26G, G27C, C28A, A29U, C31G
# DNA 1: CAATCTGAATTCCGGTCTCCC
# DNA 2: TGGTGGCTACGACGGGATT
# B28: AUGCUGC (DNA:RNA)
# RNA: B8 RNA with A26U, A29U, U30G
# DNA 1: CAATCTGAATTCCGGTCTCCC
# DNA 2: TGGTGGCTACGACGGGATT
# B29: CAGCAUA (DNA:RNA)
# RNA: B8 RNA with A25C, C31A
# DNA 1: CAATCTGAATTCCGGTCTCCC
# DNA 2: TGGTGGCTACGACGGGATT
# B30: ACCAUGG (DNA:RNA)
# RNA: B1 RNA with U25A, U26C, U28A, A30G, U31G
# DNA 1: CAATCTGAATTCCGGTCTCCC
# DNA 2: TGGTGGCTACGACGGGATT
# B31: AGCCAUG (DNA:RNA)
# RNA: B8 RNA with A26G, G27C, C31G
# DNA 1: CAATCTGAATTCCGGTCTCCC
# DNA 2: TGGTGGCTACGACGGGATT
# B32: CAGCAUG (DNA:RNA)
# RNA: B8 RNA with A25C, C31G
# DNA 1: CAATCTGAATTCCGGTCTCCC
# DNA 2: TGGTGGCTACGACGGGATT
# B33: AGCAUGG (DNA:RNA)
# RNA: B1 RNA with U25A, U26G, U28A, A30G, U31G
# DNA 1: CAATCTGAATTCCGGTCTCCC
# DNA 2: TGGTGGCTACGACGGGATT
# B34: AUGCUUG (DNA:RNA)
# RNA: B8 RNA with A26U, A29U, C31G
# DNA 1: CAATCTGAATTCCGGTCTCCC
# DNA 2: TGGTGGCTACGACGGGATT
# B35: CAGCAUC (DNA:RNA)
# RNA: B8 RNA with A25C
# DNA 1: CAATCTGAATTCCGGTCTCCC
# DNA 2: TGGTGGCTACGACGGGATT
# B36: AGCAUGU (DNA:RNA)
# RNA: B1 RNA with U25A, U26G, U28A, A30G
# DNA 1: CAATCTGAATTCCGGTCTCCC
# DNA 2: TGGTGGCTACGACGGGATT
# B37: ACCAUGU (DNA:RNA)
# RNA: B1 RNA with U25A, U26C, U28A, A30G
# DNA 1: CAATCTGAATTCCGGTCTCCC
# DNA 2: TGGTGGCTACGACGGGATT
# B38: ACCAUGC (DNA:RNA)
# RNA: B8 RNA with A26C, G27C, C28A, A29U, U30G
# DNA 1: CAATCTGAATTCCGGTCTCCC
# DNA 2: TGGTGGCTACGACGGGATT
# Target: T1, RBFOX1 RRM
# Assay: EMSA; HiTS-Eq, 1 nM pool, 10 min; buffer printed only for the single-RNA assays: 10 mM Tris pH 7.5, 150 mM NaCl, 3.4 mM EDTA, 0.001% NP-40, 30 C
# Details: tags: His6 N-terminal (pET28a); label: 5' 32P
# Outline: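 Purified wild-type or mutant RbFox RRM at increasing concentrations was equilibrated with 1 nM of 5′-radiolabelled RNA carrying 7 randomized nucleotides for 10 min in 50 µL. Unbound RNA was separated by 8% native PAGE and sequenced. Relative association constants came from read-count changes of each RNA species compared with the control reaction, normalised to the cognate motif.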
row,Binder,binding signal
1,B1,0.00377 KA relative to UGCAUGU
2,B2,0.0285 KA relative to UGCAUGU
3,B3,0.0037 KA relative to UGCAUGU
4,B4,0.00432 KA relative to UGCAUGU
5,B5,0.0079 KA relative to UGCAUGU
6,B6,0.022 KA relative to UGCAUGU
7,B7,0.35 KA relative to UGCAUGU
8,B8,0.0137 KA relative to UGCAUGU
9,B9,0.0049 KA relative to UGCAUGU
10,B10,0.011 KA relative to UGCAUGU
11,B11,0.0216 KA relative to UGCAUGU
12,B12,0.00471 KA relative to UGCAUGU
13,B13,0.0203 KA relative to UGCAUGU
14,B14,0.795 KA relative to UGCAUGU
15,B15,0.674 KA relative to UGCAUGU
16,B16,0.00459 KA relative to UGCAUGU
17,B17,0.888 KA relative to UGCAUGU
18,B18,0.00994 KA relative to UGCAUGU
19,B19,0.00695 KA relative to UGCAUGU

row,Binder,binding signal
1,B20,0.0147 KA relative to UGCAUGU
2,B21,0.0078 KA relative to UGCAUGU
3,B22,0.0156 KA relative to UGCAUGU
4,B23,0.00671 KA relative to UGCAUGU
5,B24,0.0162 KA relative to UGCAUGU
6,B25,0.0203 KA relative to UGCAUGU
7,B26,0.0127 KA relative to UGCAUGU
8,B27,0.0104 KA relative to UGCAUGU
9,B28,0.00746 KA relative to UGCAUGU
10,B29,0.00331 KA relative to UGCAUGU
11,B30,0.00726 KA relative to UGCAUGU
12,B31,0.0102 KA relative to UGCAUGU
13,B32,0.665 KA relative to UGCAUGU
14,B33,0.347 KA relative to UGCAUGU
15,B34,0.0339 KA relative to UGCAUGU
16,B35,0.0124 KA relative to UGCAUGU
17,B36,0.738 KA relative to UGCAUGU
18,B37,0.00472 KA relative to UGCAUGU
19,B38,0.00513 KA relative to UGCAUGU
